Screening results (PubChem)
Sampled rows, rich in hits. Any-hit rate of the full collection: about 7.5%.
FLuc modulator – firefly luciferase modulation, counter-screen for miR-21 project | P08659 | purified FLuc, Km substrates, luminescence inhibition | Potency, µM (series often up to 57.5 µM), for inactives: at the top dose activity change, negative = inhibition, hits mostly inhibitors | hit rate 6.9% among 360,000;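 also: plate controls were vehicle for no effect and reference inhibitor for full effect; nearly all actives have a fitted effect of over 55% in size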
Target sequence (P08659 whole entry, looked up): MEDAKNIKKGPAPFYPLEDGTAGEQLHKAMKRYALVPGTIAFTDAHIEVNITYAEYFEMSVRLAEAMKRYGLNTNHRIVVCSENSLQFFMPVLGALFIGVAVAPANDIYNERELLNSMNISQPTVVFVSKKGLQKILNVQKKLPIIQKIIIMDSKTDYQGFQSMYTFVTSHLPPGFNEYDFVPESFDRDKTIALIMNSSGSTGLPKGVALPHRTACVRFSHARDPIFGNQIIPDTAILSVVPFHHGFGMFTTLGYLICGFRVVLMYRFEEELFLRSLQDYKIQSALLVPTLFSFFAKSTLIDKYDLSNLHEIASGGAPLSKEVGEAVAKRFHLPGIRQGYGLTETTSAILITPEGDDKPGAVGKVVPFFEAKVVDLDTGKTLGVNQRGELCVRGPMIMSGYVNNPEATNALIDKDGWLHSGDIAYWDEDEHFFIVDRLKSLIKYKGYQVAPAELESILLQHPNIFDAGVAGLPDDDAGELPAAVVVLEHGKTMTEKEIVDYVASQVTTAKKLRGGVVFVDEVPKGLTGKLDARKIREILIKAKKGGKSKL
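Biochemical qHTS of compounds, final roughly 60 µM downward over six points, against 10 nM purified firefly luciferase using Km concentrations of substrates (10 uM D-luciferin, 10 uM ATP) in Tris acetate pH 7.5 buffer; luminescence output.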
KinaseGlo FLuc – counter-screen: inhibitors of Kinase-Glo firefly luciferase; Q27757; Kinase-Glo luciferase, ATP luminescence, 8 min; Potency, µM (titrated, usually from 38.3 µM), for the others: at the highest dose activity change, negative = inhibition, hits mostly inhibitors; hit rate 0.28% among 200,000; AID 1379; also: % is scaled to controls: 0 for no effect and ±100 for the full control effect; nearly all actives have a fitted effect of over 60% in size
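Light output from Kinase-Glo luciferase with luciferin and 10 uM ATP in 50 mM imidazole pH 7.2, KCl, MgCl2, Tween 20, BSA; compound pin-delivered, 8-min ambient incubation, then luminescence read.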
Rab9 promoter act – activates the Rab9 promoter; Huh7 Rab9 promoter-luciferase reporter, luminescence, 24 h; Potency, µM (top dose mostly 9.22 µM), for the others: at the top dose activation, negative = inhibition, hits mostly activators; hit rate 2.8% among 320,000; also: % of control where 0% means no effect; nearly all actives have a fitted effect of over 60% in size
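Luminescence read-out: Huh7 cells stably expressing Rab9-luciferase, treated 24 h with compound at 37 °C, then lysed with luciferase reagent for 10 min at ambient before reading.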
SMN2 splice up – increases expression of the SMN2 splice variant. Potency, µM (highest dose often 46.1 µM), for the others: at the highest dose activity change, positive = activation, hits mostly activators. HEK293 SMN2-luciferase splicing reporter, luminescence, 30-36 h. AID 1458. hit rate 2.8% among 210,000; also: % of control where 0% means no effect; nearly all actives have a fitted effect of over 55% in size
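qHTS luciferase splicing reporter: luminescence rises when SMN2 exon 7 is included in transfected HEK293 cells. Compound exposure lasted 30-36 h at 37C, with 4.5 mM final sodium butyrate as control, followed by a ONE-Glo read.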
NPC1 promoter act – NPC1 promoter activation. Huh7 NPC1 promoter luciferase reporter, 24 h. Potency, µM (doses to about 9.22 µM), for inactives: at the highest dose activation, usual class: activators. hit rate 2.4% among 320,000; also: % of control where 0% means no effect; nearly all actives have a fitted effect of over 60% in size
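Stably transfected Huh7 (NPC1 promoter→luciferase), 1500 cells/well in Opti-MEM + 10% FBS, 2 h settle, then compound 24 h at 37 °C. Luminescence after 10 min with Amplite reagent.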
ELG1 genotoxic – induces genotoxicity in HEK293T cells with luciferase-tagged ELG1 | HEK293T ELG1-luciferase reporter, luminescence, 16 h | Potency, µM (series often up to 46 µM), for inactives: top-dose activity change, positive = activation, hits mostly activators | hit rate 1.3% among 330,000; also: % of control where 0% means no effect; nearly all actives have a fitted effect of over 60% in size
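HEK293T cells expressing luciferase-tagged ELG1 were exposed to compound or DMSO vehicle for 16 hr at 37 °C and 5% CO2. Luciferase activity was then measured with ONE-Glo after 30 min at room temperature.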
Starred values were filed as active, the others as inactive; ? = inconclusive; / = not tested or not shown; [ ] = remark or other dose. Calls follow the shape of the dose curve; as a rule, active = well fitted curve in the direction sought with a large enough effect; inconclusive = small, poorly fitted or top-dose-only effect, or another doubt; inactive = no such curve, though single readings can be large; an effect the other way counts as inactive or inconclusive. Potency is read from the fitted curve at half-maximal effect.

SMILES	FLuc modulator	KinaseGlo FLuc	Rab9 promoter act	SMN2 splice up	NPC1 promoter act	ELG1 genotoxic
CCCN1CCCC2Cc3[nH]ncc3CC21 (stereo unspecified)	/	-4%	/	-13%	/	/
Cc1cccn2c(=O)c3c(nc12)N1CCCCCC1C1(C3)C(=O)N(C)C(=O)N(C)C1=O (stereo unspecified)	-1%	/	-6%	/	-2%	2%
Cc1ccc(Cn2cccc(C(=O)Nc3ccc4c(c3)OCCO4)c2=O)cc1	8.5µM*	/	/	/	/	/
Cc1ccccc1Cn1cccc(C(=O)Nc2nc3ccccc3s2)c1=O	0.43µM*	/	/	/	/	/
O=C(O)CS(=O)(=O)C(c1ccccc1)c1ccccc1	/	-3%[7.66 µM]	/	-4%[9.22 µM]	/	/
Clc1ccccc1Nc1ncnc(-n2cccc2)n1	7.6µM*	-4%	3.5µM*	?	2.8µM*	?
CN1CCN(c2ccc3nc(-c4ccc5nc(-c6ccc(O)cc6)[nH]c5c4)[nH]c3c2)CC1	/	-4%[7.66 µM]	/	?	/	/
O=[As](O)(O)c1ccc(NCc2ccccc2)cc1	/	-1%[7.66 µM]	/	-6%[9.22 µM]	/	/
Cc1ccc(N)c(N)c1	5.4µM*	/	-1%	3.5µM*	-3%	?
CN1C(=O)/C(=C\c2ccc(N3CCCCC3)o2)C(=O)NC1=S	8.5µM*	-15%	1.6µM*	7.1µM*	2.5µM*	5.8µM*
COc1ccc(NC2=NC(C)(C)CS2)cc1	?	0%	?	11µM*	?	?
CC(C)(C)n1cccc1/C=C1\C(=O)NC(=O)N(c2ccccc2)C1=O	24µM*	0%	-2%	-22%	2%	1%
O=C(O)[C@@H](O)[C@@H](O)C1[O][Sb][O][C@@H]1CO (stereo partly specified)	/	-1%[7.66 µM]	/	-10%[9.22 µM]	/	/
CCOc1ccc(CCNC(=O)c2cc3c(-c4cccc(OC)c4)nn(C)c3s2)cc1OCC	-14%	/	/	-39%	/	/
O=C(Oc1ccc2ccccc2c1)c1ccco1	12µM*	-9%	5%	-2%	-2%	3%
O=C1NC(=O)C(=Cc2ccc(Sc3ccccc3)o2)C(=O)N1	24µM*	/	0%	/	1%	?
C=CCBr	/	/	/	-3%	/	/
COc1ccc(-c2nc3ccccc3c(=O)n2-c2nccs2)cc1	24µM*	-5%	9%	1%	1%	-1%
O=[As](O)(O)c1ccc(Cc2ccc([As](=O)(O)O)cc2)cc1	/	0%[7.66 µM]	/	-35%[9.22 µM]	/	/
O=C(NCP(=O)(O)O)c1cccnc1	/	-4%[7.66 µM]	/	-3%[9.22 µM]	/	/
CCOC(=O)c1ccccc1N	/	/	/	-7%	/	0%
CC(C)(C)c1ccc(C(=O)C2CCCN(Cc3ccon3)C2)cc1 (stereo unspecified)	17µM*	/	?	/	?	15%
COc1ccc(C2CC(c3c(O)n(CCc4ccccc4)c(=O)[nH]c3=O)=NN2)cc1OC (stereo unspecified)	19µM*	/	-7%	/	-1%	-7%
CC[C@@H]1CN2CCc3cc(OC)c(OC)cc3[C@H]2C[C@@H]1C[C@H]1NCCc2cc(OC)c(OC)cc21	/	-1%[17.1 µM]	/	-54%[20.6 µM]	/	/
CCN1C(=O)/C(=C/c2ccc3c(c2)CCN3CCCCl)C(=O)NC1=S	?	?	1%	-17%	-1%	?
SMILES	FLuc modulator	KinaseGlo FLuc	Rab9 promoter act	SMN2 splice up	NPC1 promoter act	ELG1 genotoxic
CCCC[N+]12CCC(CC1)C(C(O)(c1ccccc1)c1ccccc1)C2 (stereo unspecified)	0%	/	-9%	/	-5%	-1%
COc1ccc(/C=C/C(=O)Nc2ccc(C)cc2)cc1	6.7µM*	/	/	?	/	/
NC(=O)c1ccc(N=Nc2c(O)[nH]c(=O)[nH]c2=O)cc1	-1%	2%	0%	11%	-6%	4%
CC1=Nc2ccccc2/C1=C/c1c(O)[nH]c(=O)[nH]c1=O	-2%	/	4%	/	2%	-1%
O=C(Nc1ccc2c(c1)OCCO2)c1cccn(Cc2cccc(F)c2)c1=O	21µM*	/	/	/	/	/
CN1C(=O)C(=Cc2ccccc2OCc2ccc(Cl)cc2)C(=O)N(C)C1=O	9.5µM*	-8%	1%	?	-3%	?
CN(C)C(=O)Oc1ccc(Cl)c2ccccc12	8%[2.3 µM]	-1%	?	9%	4.5µM*	2%
O=C(Nc1ccccc1)c1cccn(Cc2ccccc2)c1=O	24µM*	1%	4µM*	-46%	16%	?
C[n+]1c2ccccc2nc2ccc(NCCO)cc21	19µM*	/	-5%[1.84 µM]	/	2%	-18%
OC1(c2ccc(Cl)cc2)CCN(Cc2c[nH]c3ccccc23)CC1	/	-3%	-35%[46.1 µM]	-20%	-34%[46.1 µM]	/
COc1ccc(-n2nc(C(=O)NCC(=O)N3CCC4(CC3)OCCO4)c3ccccc3c2=O)cc1OC	3µM*	/	?	/	20%	10%
C[C@H](CC(C#N)(c1ccccc1)c1ccccc1)N1CCCCC1	/	-2%[7.66 µM]	/	-16%[9.22 µM]	/	/
[Cl][Pd][Cl].[S-]C1=C2N=CN[C-]2[NH+]=C[N-]1.[S-]c1ncnc2[nH]cnc12	/	-1%[7.66 µM]	/	-6%[9.22 µM]	/	/
N#Cc1cc2c(nc1SCC(=O)Nc1cccc(F)c1)C1CCN2CC1	-7%	/	/	6.3µM*	/	/
C=CCNC(=S)Nc1ccc(OC(=O)Nc2ccc(Cl)c(Cl)c2)cc1	-17%	/	-3%	/	-7%	-10%
O=C(O)c1cn(Cc2ccccc2)nc1-c1ccccc1	-15%	0%	0%	-11%	-1%	-3%
Nc1c2c(nc3sc4c(c13)CCCC4)CCCCC2	1.9µM*	-13%	2.2µM*	8.9µM*	2.8µM*	14%
CCN(CC)c1ccc(C=C2C(=O)NC(=S)NC2=O)cc1	19µM*	/	-9%	/	-5%	?
Cc1ccc(OCC(=O)N/N=C\c2ccc(O)c([N+](=O)[O-])c2)c([N+](=O)[O-])c1	27µM*	0%	-3%	-11%	1%	1%
CC[C@H](CO)Nc1nc(NCc2ccccc2)c2ncn(C(C)C)c2n1	/	-2%	/	18µM*	/	/
OC(c1ccccc1)(c1ccccc1)C1CCCN1 (stereo unspecified)	12µM*	-8%	3.2µM*	19%	-37%	?
NC(N)=NCCN=C(N)N	/	-1%[7.66 µM]	/	-2%[9.22 µM]	/	/
O=C(C1CC(c2ccc(F)cc2)=NO1)N1CCC2(CC1)OCCO2 (stereo unspecified)	17µM*	-3%	?	-28%	29%	21µM*
OCCBr	/	/	/	5%	/	/
